ChEMBL document CHEMBL3988442, “University of Dundee, Small-Polar-MMV Screening Library” (2021)
Screen size: about 38,000 compounds; about 1,200 (3.2%) showed an effect of 50% or more. The median lay at about -58%. For the sample, strong results were picked, then their nearest neighbours and some compounds at random.

tested on: Plasmodium falciparum; test: Calibr Malaria Delayed Death Assay SOP; type: functional, organism-based; parameters: scale not given: in the data most compounds retested in dose-response had high values; conditions: concentration 4.99e-06 (unit not given; other assays of the set use mol/L)

Compared with CS(=O)(=O)NC(=O)c1ccn(-c2ccc(Cl)c(Cl)c2)n1, CS(=O)(=O)Cc1ccccc1NCc1cc(Cl)ccc1Cl is lower in “Percent Effect” value: -100.9% for the first, -167.2% for the second.

Compared with COCCN1C(=O)CC(c2cccnc2)C12CCN(C(=O)C1CC1)CC2.O=C(O)C(F)(F)F (configuration not stated), O=C(Cc1ccccc1)N1CCC2(CC1)COCCN2CC1CC1.O=C(O)C(F)(F)F is higher in “Percent Effect” value: -113.7% for the first, -81.37% for the second.

Going from CC(Oc1ccc2c(c1)OCO2)C(=O)Nc1ccon1 (configuration not stated) to Cc1n[nH]cc1CNCC1(c2ccc3c(c2)OCO3)CCOCC1.Cl, the “Percent Effect” value rises from -56.4% to -41.06%.

Going from NC(=O)CN1CCC(NCc2cc(C(F)(F)F)ccc2Cl)CC1 to Cc1cc(Cl)cc(C)c1CNC1CCN(CC(=O)N(C)C)CC1, the “Percent Effect” value rises from -47.52% to 52.71%.

Compared with Cc1cc2cc(CNC3CCN(CC(=O)N(C)C)CC3)oc2cc1C, CCS(=O)(=O)N1CCc2cc(C(=O)N(C)C)c(NCC3CC3)nc2CC1 is higher in “Percent Effect” value: -160% for the first, -99.83% for the second.

Compared with CNc1oc(-c2ccc(S(=O)(=O)N(C)C)o2)nc1C#N, Cc1nc(N(C)C)nc(C)c1NS(=O)(=O)c1ccccc1Cl is lower in “Percent Effect” value: -61.71% for the first, -104.4% for the second.

First: Cc1nc(C)n(CC2CCCN(Cc3nc(-c4ccco4)no3)C2)n1 (configuration not stated)
Second: Cc1nc(C)n(CC2CCCN2CC(=O)Nc2cccnc2)n1 (configuration not stated)
The “Percent Effect” value of the first is higher: -26.23% for the first, -55.47% for the second.

Compared with NC(c1ccccc1)c1ccc(OC(F)F)cc1 (configuration not stated), NC(CC1CCCC1)c1ccc(Oc2ccccc2)cc1 (configuration not stated) is higher in “Percent Effect” value: 9.975% for the first, 80.17% for the second.

Compared with OC(CN1CCN(CC2CCCCC2)CC1)c1ccccc1 (configuration not stated), NC(=O)C(NC1CCN(CC2CCCCC2)CC1)c1ccccc1 (configuration not stated) is lower in “Percent Effect” value: 2.939% for the first, -76.74% for the second.

Going from NC(=O)C(NC(=O)COC1CCCC1)c1ccccc1 (configuration not stated) to Cl.NC(CC1CCCC1)c1ccccc1 (configuration not stated), the “Percent Effect” value rises from -14.18% to 67%.

Compared with Cl.NC(CC1CCCCC1)c1ccccc1 (configuration not stated), Cl.NC(Cc1nc(-c2ccccc2)no1)c1ccccc1 (configuration not stated) is lower in “Percent Effect” value: 55.85% for the first, -266.4% for the second.

Compared with CC(NC(=O)CSCC(N)=O)c1ccc(Oc2ccccc2)cc1 (configuration not stated), CC(NC(=O)Cc1ccccc1F)(C(N)=O)c1cccc(Cl)c1 (configuration not stated) is higher in “Percent Effect” value: -26.87% for the first, -10.09% for the second.

Going from COc1ccc(Cn2cc(C(=O)N(C)Cc3ccon3)nn2)cc1 to COc1ccc(CCC(=O)N2CCCC(n3cncn3)C2)cc1 (configuration not stated), the “Percent Effect” value rises from -118.5% to -80.83%.

Compared with CC(C)COC[C@H]1CC[C@H]2[C@H](CCN2C(=O)c2ccncc2F)O1.O=C(O)C(F)(F)F, O=C(C1CCOC1)N1C[C@H]2CN(Cc3ccncc3)C(=O)[C@H]2C1.O=C(O)C(F)(F)F (some centres not stated) is higher in “Percent Effect” value: -129.5% for the first, -110.3% for the second.

First: COc1ccc(-c2cc(C(=O)Nc3nc[nH]n3)[nH]n2)cc1
Second: CNC(=O)Cc1cc2nccc(-c3c(OC)cccc3OC)n2n1
The “Percent Effect” value of the first is higher: -113.2% for the first, -192.8% for the second.

Going from Cc1ccc(C(=O)N2CCc3nc4c(C)csc4c(=O)n3CC2)cn1 to CCOc1ccc(C(=O)N2CCCCC2Cn2nc(C)cc2C)cn1 (configuration not stated), the “Percent Effect” value rises from -115% to -93.63%.

Going from CCn1nc(C)cc1C(=O)N1C[C@@H]2C[C@@H](c3noc(C)n3)O[C@@H]2C1 to Cc1cc2nc(C(C)C)cc(N3CCN(S(N)(=O)=O)CC3)n2n1, the “Percent Effect” value falls from -70.6% to -79.73%.

First: O=C(NCC1(O)CCOC1)NCC1(c2ccccc2Cl)CC1 (configuration not stated)
Second: Cc1n[nH]cc1CNCC1(c2ccccc2Cl)CCOCC1
The “Percent Effect” value of the first is lower: 1.417% for the first, 55.9% for the second.

First: CCn1nnc2c1C(COCCN(C)C)CN(Cc1ccc(C)s1)C2.O=C(O)C(F)(F)F.O=C(O)C(F)(F)F (configuration not stated)
Second: CCn1nnc2c1C(COCCN(C)C)CN(Cc1ccco1)C2.O=C(O)C(F)(F)F.O=C(O)C(F)(F)F (configuration not stated)
The “Percent Effect” value of the first is higher: 60.03% for the first, -73.97% for the second.

First: COCC(=O)N1Cc2ccnn2CC(COCCN(C)C)C1.O=C(O)C(F)(F)F.O=C(O)C(F)(F)F (configuration not stated)
Second: CN(C)CCOCC1CN(C(=O)c2ccsc2)Cc2ccnn2C1.O=C(O)C(F)(F)F.O=C(O)C(F)(F)F (configuration not stated)
The “Percent Effect” value of the first is higher: -13.35% for the first, -18.09% for the second.

Going from Cc1ccc(CN2Cc3nnn(C)c3C(COCC(=O)N(C)C)C2)s1.O=C(O)C(F)(F)F (configuration not stated) to CN(C)C(=O)c1cnc2n1CCN(Cc1cccc(C#N)c1)C2.O=C(O)C(F)(F)F, the “Percent Effect” value rises from -90.04% to -58.91%.

Compared with N#Cc1cccc(CN2CCn3cc(Cn4cccn4)nc3C2)c1.O=C(O)C(F)(F)F.O=C(O)C(F)(F)F, O=C(O)C(F)(F)F.O=C(O)C(F)(F)F.c1ccc(CCN2CCn3cc(Cn4cccn4)nc3C2)cc1 is lower in “Percent Effect” value: 78.59% for the first, 7.27% for the second.

First: Fc1ccc(CN2CCn3cc(Cn4cccn4)nc3C2)cc1.O=C(O)C(F)(F)F
Second: Cc1ccc2c(n1)N(CCn1cccn1)CCN(S(C)(=O)=O)C2.O=C(O)C(F)(F)F
The “Percent Effect” value of the first is higher: 43.38% for the first, -106% for the second.

First: CN(C)CCOCC1CN(Cc2cccs2)Cc2ccnn2C1.O=C(O)C(F)(F)F.O=C(O)C(F)(F)F.O=C(O)C(F)(F)F (configuration not stated)
Second: CN(C)CCN1CCN(Cc2cccs2)Cc2cccnc21.O=C(O)C(F)(F)F.O=C(O)C(F)(F)F.O=C(O)C(F)(F)F
The “Percent Effect” value of the first is lower: 62.34% for the first, 77.04% for the second.

Compared with CN(C)CCN1CCN(Cc2cccc(C#N)c2)Cc2cccnc21.O=C(O)C(F)(F)F.O=C(O)C(F)(F)F.O=C(O)C(F)(F)F, CN(C)CCN1CCN(Cc2ccco2)Cc2cccnc21.O=C(O)C(F)(F)F.O=C(O)C(F)(F)F.O=C(O)C(F)(F)F is lower in “Percent Effect” value: 65.04% for the first, 11.84% for the second.

First: CN1CCN(Cc2cccc(C#N)c2)Cc2cccnc21.O=C(O)C(F)(F)F.O=C(O)C(F)(F)F
Second: CN(C)CCN1CCN(Cc2nccs2)Cc2cccnc21.O=C(O)C(F)(F)F.O=C(O)C(F)(F)F.O=C(O)C(F)(F)F
The “Percent Effect” value of the first is lower: -79.43% for the first, 5.575% for the second.

Compared with COc1ccccc1CNC(=O)N1CCN(Cc2cc(C)on2)CC1, O=C(CN1CCc2onc(-c3ccccc3F)c2C1)NC1CC1 is lower in “Percent Effect” value: -4.63% for the first, -100.2% for the second.

Compared with COCc1nnc(NC(=O)CN2C(=O)c3ccccc3NC2C(C)C)s1 (configuration not stated), CC(C)CN1CCCC1c1ccc(C(=O)Nc2cc[nH]n2)s1 (configuration not stated) is higher in “Percent Effect” value: -66.52% for the first, 42.59% for the second.

Compared with O=C(COc1ccc(Cl)cc1)N1CCOCC1c1ncon1 (configuration not stated), CC(=O)N1CCN(C(=O)Cn2ccc3c(Cl)cccc32)CC1 is higher in “Percent Effect” value: -73.82% for the first, -40.91% for the second.

Compared with Cc1nc(N(C)C)nc(NCCc2ccccn2)c1C, OCCNc1nc(NCc2cccnc2)nc2nccnc12 is lower in “Percent Effect” value: -11.2% for the first, -78.22% for the second.

Going from O=S1(=O)CCC(S(=O)(=O)c2cccc(S(=O)(=O)N3CCCCCC3)c2)C1 (configuration not stated) to CCN1Cc2ccccc2N(C(=O)C2CCC2)CCC1=O, the “Percent Effect” value rises from -52.35% to -10.23%.

First: CCc1ccc(CN2CCC3(CC2)CN(c2cnn(C)c2)C(=O)CO3)o1.O=C(O)C(F)(F)F.O=C(O)C(F)(F)F
Second: Cc1ccc2c(n1)N(CCn1cccn1)CCN(CC1CC1)C2.O=C(O)C(F)(F)F.O=C(O)C(F)(F)F
The “Percent Effect” value of the first is lower: -59.96% for the first, 77.61% for the second.

First: COCCN1CCN(Cc2c(C)noc2C)Cc2ccc(C)nc21.O=C(O)C(F)(F)F.O=C(O)C(F)(F)F
Second: Cc1ccc2c(n1)N(CCN(C)C)CCN(Cc1c(C)noc1C)C2.O=C(O)C(F)(F)F.O=C(O)C(F)(F)F.O=C(O)C(F)(F)F
The “Percent Effect” value of the first is lower: -62.13% for the first, 61.92% for the second.

First: Cc1noc(C)c1CN1CCN(CCN(C)C)c2ncccc2C1.O=C(O)C(F)(F)F.O=C(O)C(F)(F)F.O=C(O)C(F)(F)F
Second: CCS(=O)(=O)N1CCN(CCn2cccn2)c2nc(C)ccc2C1.O=C(O)C(F)(F)F
The “Percent Effect” value of the first is higher: 19.65% for the first, -65.79% for the second.

First: CC(C)NC(=O)C1CN(C(=O)CCc2ccccc2)CC12CCOCC2 (configuration not stated)
Second: O=C(NCCc1cccc(F)c1)c1nc2c(s1)CCCN2C(=O)C1CC1
The “Percent Effect” value of the first is higher: -79.45% for the first, -105% for the second.

First: NS(=O)(=O)c1ccc(NCc2ccccc2F)cc1C(F)(F)F
Second: Oc1ccc(Cl)cc1CNCc1ccccc1C(F)(F)F
The “Percent Effect” value of the first is lower: -7.015% for the first, 63.6% for the second.

Compared with OCc1cccc(CNCc2cccc3c2OCCO3)c1, Oc1ccc(Cl)cc1CNCc1cccc(C(F)(F)F)c1 is higher in “Percent Effect” value: 41.91% for the first, 88.68% for the second.

Going from CC(=O)N1CCC(NC(=O)c2cc(Cl)ccc2O)CC1 to Cc1ccccc1CNCc1cc(Cl)ccc1O, the “Percent Effect” value rises from -71.2% to 74.83%.

Compared with O=C1CCCN1c1cccc(CNCc2cc(F)ccc2F)c1, Oc1ccc(Cl)cc1CNCc1ccccc1Cl is higher in “Percent Effect” value: -68.04% for the first, 75.8% for the second.

First: NS(=O)(=O)c1ccc(CNCC(=O)NCc2ccc(Cl)cc2Cl)cc1
Second: Cc1cc(NC(=O)Cc2ccccc2O)c[nH]c1=O
The “Percent Effect” value of the first is lower: -66.27% for the first, -29.46% for the second.

Compared with c1cnn(CCNCc2cnc(N3CCOCC3)nc2)c1, CCc1nc(CN2CCCC(N(C)CCn3cccn3)C2)no1 (configuration not stated) is higher in “Percent Effect” value: -160.5% for the first, -71.81% for the second.

First: Clc1snnc1CN1CCCC1Cn1cncn1 (configuration not stated)
Second: CC(C)CN1CCCC1c1ccc(C(=O)Nc2cn(C)nn2)s1 (configuration not stated)
The “Percent Effect” value of the first is lower: -22.89% for the first, 51.14% for the second.

First: COC[C@@H]1CCC[C@]12CN(S(=O)(=O)c1cn(C)cn1)CCO2
Second: CC1N(c2cnn(C)c2)C(=O)COC12CCN(Cc1ccoc1)CC2 (configuration not stated)
The “Percent Effect” value of the first is lower: -139.4% for the first, -59.84% for the second.

Going from CSCC(=O)NCc1cc(Br)ccc1OC(F)F to COCCC1(C(=O)O)CCCN(C(=O)c2cc(F)ccc2OC)C1 (configuration not stated), the “Percent Effect” value falls from -97.53% to -162.1%.

Compared with NC(=O)C1Cn2ccnc2C2(CCN(C(=O)c3ccncc3)CC2)O1 (configuration not stated), CN1CCCC1c1ccc(C(=O)Nc2c3c(nn2C)CCC3)s1 (configuration not stated) is lower in “Percent Effect” value: -59.21% for the first, -68.39% for the second.

Going from CCc1ncc2c(n1)CN(Cc1nc(-c3cccs3)no1)CC2 to CC(C)CN(C(=O)Nc1cccnc1)C1CC1, the “Percent Effect” value rises from -24.12% to -3.552%.
